PAD4 FP inh = blocks human protein arginine deiminase 4. Q9UM07. recombinant PAD4, RCA probe fluorescence polarization. inhibition, % at 6.36 µM. 330,000 tested, 0.41% active;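 active means percent inhibition above a cutoff equal to the mean of all tested compounds plus 3 SD, cut at about 15% in these data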
Fam108B inh = counter-screen for RBBP9 inhibitors: inhibitors of mouse Fam108B; AID 1947; 300,000 tested, 0.33% active; recombinant Fam108B, FP-Rh probe fluorescence polarization; inhibition, % at 9.51 µM;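 active means inhibition above the screen mean inhibition plus 3 SD, computed separately per campaign, cut at about 18% in these data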;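 further: inhibitors lower polarization as less probe binds the enzyme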
GSTO1 inh = GSTO1 inhibition, counter-screen for RBBP9 inhibitors; P78417; recombinant GSTO1, activity-based probe fluorescence polarization; inhibition, % at 5.96 µM; 300,000 tested, 1.1% active; AID 1974;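 active means inhibition above the campaign mean inhibition plus 3 SD, cut at about 35% in these data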
Target sequence (P78417 whole entry, looked up): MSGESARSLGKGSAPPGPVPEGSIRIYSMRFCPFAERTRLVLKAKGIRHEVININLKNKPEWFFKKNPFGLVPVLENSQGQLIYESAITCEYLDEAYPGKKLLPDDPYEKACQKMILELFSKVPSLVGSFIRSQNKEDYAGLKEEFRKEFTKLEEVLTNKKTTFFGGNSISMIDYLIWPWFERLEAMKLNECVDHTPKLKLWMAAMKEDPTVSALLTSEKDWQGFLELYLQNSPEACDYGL
LYPLA2 inh = blocks human lysophospholipase 2, a PME1 counter-screen; O95372; recombinant LYPLA2, FP-Rh probe fluorescence polarization; inhibition, % at 5.9 µM; 320,000 tested, 0.38% active; AID 2177;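 active means inhibition above the screen-wide mean plus 3 SD, limit set per campaign, cut at about 26% in these data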
LYPLA1 counter = LYPLA1 (human) inhibition in PME1 counter-screen | O75608 | recombinant LYPLA1, FP-Rh probe fluorescence polarization | inhibition, % at 5.9 µM | 320,000 tested, 0.16% active | AID 2174;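 active means inhibition above the mean of all tested compounds plus 3 SD, set per campaign, cut at about 14% in these data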;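 further: inhibitors block serine hydrolase probe labeling of LYPLA1 so polarization falls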
PME-1 primary = blocks human protein phosphatase methylesterase 1. Q9Y570. recombinant PME-1, FP-Rh probe fluorescence polarization. inhibition, % at 5.9 µM. 320,000 tested, 0.53% active. AID 2130;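 active means inhibition above the campaign mean of all compounds plus 3 SD, cut at about 26% in these data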;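 further: competitive labeling of PME-1 active site by serine hydrolase directed probe; inhibitors block probe labeling so polarization falls and inhibition rises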
Target sequence (Q9Y570 whole entry, looked up): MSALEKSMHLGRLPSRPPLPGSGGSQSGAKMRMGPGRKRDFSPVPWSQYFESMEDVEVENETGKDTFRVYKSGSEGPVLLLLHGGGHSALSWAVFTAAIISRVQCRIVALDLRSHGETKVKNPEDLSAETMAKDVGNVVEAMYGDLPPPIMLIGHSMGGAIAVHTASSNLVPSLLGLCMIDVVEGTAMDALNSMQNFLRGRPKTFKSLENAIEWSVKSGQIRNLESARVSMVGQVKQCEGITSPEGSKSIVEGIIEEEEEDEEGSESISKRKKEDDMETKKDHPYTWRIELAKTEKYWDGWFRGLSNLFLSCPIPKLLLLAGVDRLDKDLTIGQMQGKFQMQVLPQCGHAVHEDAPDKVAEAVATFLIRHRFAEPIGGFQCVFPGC
Numbers stand for hits; - = inactive; . = no result given. The list is not random: actives were taken first. Their share in the collection is about 1.8%.

SMILES	PAD4 FP inh	Fam108B inh	GSTO1 inh	LYPLA2 inh	LYPLA1 counter	PME-1 primary
Cc1[nH]n(-c2ccccc2)c(=O)c1C(C[N+](=O)[O-])c1ccc(Cl)cc1 (stereo not given)	-	-	61.3	-	-	-
CC1=NN(C(N)=S)C(=O)C1N=Nc1cccc(Cl)c1C (stereo not given)	-	-	-	-	-	-
CC(C(=O)NCC1CCCCC1)N1CCN(S(=O)(=O)/C=C/c2ccccc2)CC1 (stereo not given)	-	-	34.8	-	-	-
COc1ccc(-c2sc(Nc3ccc(F)c(F)c3F)nc2CCC(=O)NN)cc1	-	-	-	-	-	30
CC1=NN(C(N)=S)C(=O)C1N=Nc1cccc2ccccc12 (stereo not given)	-	22.9	-	-	-	-
O=C(CSc1nncc(=O)[nH]1)Nc1cccc([N+](=O)[O-])c1	-	-	35	-	-	-
CC(=O)c1ccccc1OCC(O)CN1CCN(CCN2C(=O)c3cccc4cccc(c34)C2=O)CC1 (stereo not given)	-	-	-	39.1	-	-
OCC#Cc1ncc(C(F)(F)F)cc1Cl	-	-	83.4	-	-	-
Cc1nn(-c2ccccc2)c2c1C1(C(=O)N(C)c3ccccc31)C(C#N)=C(N)O2 (stereo not given)	-	-	37	-	-	-
Cc1cc(C)c2[nH]c(O)c(N=NC3=NC(=O)CS3)c2c1	-	-	-	-	-	28
COc1cc(C2C(C#N)=C(N)Oc3n[nH]c(-c4ccncc4)c32)cc(OC)c1OC (stereo not given)	-	-	-	-	-	-
Cc1ccc(NS(=O)(=O)c2ccc3c(c2)C(=O)c2ccccc2C3=O)c(C)c1	-	-	-	-	-	32
O=C(Nc1cccc(C(F)(F)F)c1)/C(=C/c1ccco1)NC(=O)c1cccs1	-	-	-	-	-	-
CC1CCCCC1NC(=O)NC(=O)CCl (stereo not given)	-	-	93.8	-	-	-
CCCC(=O)NC(c1ccccc1)c1c(O)ccc2ccccc12 (stereo not given)	-	-	-	-	-	-
CC1CCN(c2ccc(NC(=O)Cn3c(=O)oc4ccccc43)cc2)CC1	-	-	-	-	-	-
O=C(CCl)N1c2ccccc2OCC1c1ccccc1 (stereo not given)	-	-	64	-	-	-
O=C(CCCn1c(SCc2cc(=O)n3cc(Cl)ccc3n2)nc2ccccc2c1=O)NCC1CCCO1 (stereo not given)	-	-	-	-	-	-
O=Cc1[nH]c2ccccc2c1N(C(=O)CCl)c1ccc([N+](=O)[O-])cc1	-	-	73	-	-	-
COc1cc2[nH]c3c(N4CCN(c5ccc(Cl)cc5)CC4)ncnc3c2cc1OC	-	-	-	-	-	28
COC(CN(C(=O)CCl)C(C(=O)NC1CCCCC1)c1ccccc1C)OC (stereo not given)	-	-	79.6	-	-	-
CCOc1ccc(S(=O)(=O)NCCC(=O)NC2CCC(C)CC2)cc1 (stereo not given)	-	.	.	.	.	.
O=C(c1cccs1)N1CCC(c2nc3c(nnn3Cc3ccccc3Cl)c(=O)[nH]2)CC1	-	-	-	-	-	28.1
CC(=O)C[C@H](O)CC(=O)[C@@H]1OC(=O)CCCCCCc2ccccc21	-	.	.	-	-	-
CCCC(=O)NC(c1ccccc1Cl)c1c(O)ccc2ccccc12 (stereo not given)	-	-	-	-	-	60.5
SMILES	PAD4 FP inh	Fam108B inh	GSTO1 inh	LYPLA2 inh	LYPLA1 counter	PME-1 primary
CN1CCN(c2ccc(NC(=O)c3ccc(-c4ccc(Br)cc4)o3)cc2)CC1	-	-	-	-	-	30
COCC(=O)NCc1ccc2c(c1)cc(C)n2C	14.8	-	-	-	-	-
O=C(CCl)NC(=O)NC12CC3CC(CC(C3)C1)C2	-	-	89	-	-	-
Oc1[nH]c2ccccc2c1N=NC(=S)N1CCOCC1	-	-	36	-	-	-
O=C(c1ccc(N2CCCC2=O)cc1)N1CCN(c2ccccc2Cl)CC1	-	.	.	-	-	-
NC(=O)C1CCN(C2=C(NS(=O)(=O)c3ccc(Br)cc3)C(=O)c3ccccc3C2=O)CC1	-	-	35	-	-	-
COc1cc(C[C@@H](C)[C@@H](C)Cc2ccc(O)c(OC)c2)ccc1O	-	.	.	.	.	.
COCCN(C(=O)Cn1nnc2ccccc21)C(C(=O)NC1CCCC1)c1cccc(OC)c1OC (stereo not given)	-	-	-	-	-	-
Cc1ccc(NC2=CC(=O)C(=O)c3ccccc32)c(C)c1	-	.	.	-	-	-
CCN(CC)S(=O)(=O)c1ccc(N2CCCC2)c(NC(=O)CN2C(=O)NC3(CCCC3)C2=O)c1	-	-	-	-	-	-
Cc1csc(NC(=O)C2CCCN(S(=O)(=O)c3ccc(Br)s3)C2)n1 (stereo not given)	-	-	46	-	-	-
O=S1(=O)CCO[C@H]2Cc3ccccc3[C@H]2N1Cc1cccc(Cl)c1	-	-	-	-	-	-
C/C(=N\NC(=O)c1ccco1)c1cc(Cl)sc1Cl	-	-	-	-	-	-
N#Cc1ccccc1Cn1c(=O)n(-c2ccc(CC(=O)NCc3ccco3)cc2)c(=O)c2sccc21	-	-	-	-	-	37.3
CCc1ccc(OC)c(S(=O)(=O)Nc2ccc(Cc3ccncc3)cc2)c1	-	-	-	-	-	27.0
O=C(NC1CCCCC1)NC1CC2CCCC(C1)N2C1CCCC1 (stereo not given)	-	-	-	-	-	-
COc1ccc(N(C(=O)CCl)C(C(=O)NC2CCCCC2)c2cccnc2)cc1 (stereo not given)	-	-	98	-	-	-
CC(=O)c1sc(NC(=O)CCNC(=O)c2ccco2)nc1-c1ccccc1	-	-	-	-	-	-
O=C(NN1C(=O)/C(=C/c2cccc(O)c2)SC1=S)c1ccccc1O	-	-	-	-	-	-
CC(=O)n1cc(N(C(=O)CCl)c2ccccc2)c2ccccc21	-	-	77	-	-	-
CCC1C(=O)N=C(SCC(=O)Nc2cccc3ccccc23)NC1=O (stereo not given)	-	-	-	-	-	-
COc1ccc(CCNS(=O)(=O)c2csc(C(N)=O)c2)cc1OC	-	-	-	-	-	-
CCCCC(=O)NC(c1ccccc1Cl)c1c(O)ccc2ccccc12 (stereo not given)	-	-	-	-	-	45.5
O=C(O[C@@H]1OC2COC(=O)c3cc(O)c(O)c(O)c3-c3c(cc(O)c(O)c3O)C(=O)O[C@@H]([C@H]1O)[C@@H]2O)c1cc(O)c(O)c(O)c1	-	-	73.4	-	-	-
CCOc1ccc(-c2ccc(SCC)nn2)cc1	-	-	-	-	-	-
O=C(CC1SC(=Nc2ccc(O)cc2)NC1=O)Nc1ccccc1 (stereo not given)	-	-	-	-	-	-
Cc1nc2sc(C(c3ccco3)N3CCC(Cc4ccccc4)CC3)c(O)n2n1 (stereo not given)	-	-	-	-	-	-
O=[N+]([O-])c1ccc(NCCCNS(=O)(=O)c2ccc(Cl)cc2)c(Cl)c1	-	-	-	27	-	-
CN1CCN(C2=C(Cl)C(=O)N(C3CCCCC3)C2=O)CC1	-	-	-	-	-	-
O=C(O)c1ccc(S(=O)(=O)c2ccc([N+](=O)[O-])cc2[N+](=O)[O-])cc1	-	-	-	-	-	-
